Screens: PubChem BioAssay, Sanford-Burnham Center for Chemical Genomics
Only some compounds are listed: those with a hit (about 28% of all), similar ones and a draw of the others.
Mac1 fbg enh – increases human CD11b/CD18 adhesion to fibrinogen; 93,000 tested, 0.07% active; AID 1499; activation, % at 10 µM; P05107+P11215; K562 CD11b/CD18 adhesion to fibrinogen, ATPlite luminescence;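 active = 10 µM primary screen giving 50% or more activity, confirmed by 40% or more on retest at that dose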
CYP2C19 act – activators of human cytochrome P450 2C19. recombinant CYP2C19, luciferin-H EGE luminescence; hits give high values; 0 = fully inhibited enzyme, 1 = untreated enzyme. activation factor at 5 µM. 96,000 tested, under 10 active;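 active = activation factor of at least 2 at 5 µM in the primary screen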;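 note: 0 = wells with 2.5 mM tranylcypromine and 1 = vehicle-only wells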
CYP2C9 act – CYP2C9 (human) activation | P11712 | recombinant CYP2C9, luciferin-H conversion, luminescence; hits give high values; factor 1 = untreated enzyme, 0 = blocked | activation factor at 5 µM | 96,000 tested, 1.4% active | AID 1024;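 active = activation factor of 2 or more for CYP2C9 at a 5 µM dose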;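 note: 0 = sulfaphenazole-blocked wells and 1 = vehicle-only wells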
Target sequence (P11712 whole entry, looked up): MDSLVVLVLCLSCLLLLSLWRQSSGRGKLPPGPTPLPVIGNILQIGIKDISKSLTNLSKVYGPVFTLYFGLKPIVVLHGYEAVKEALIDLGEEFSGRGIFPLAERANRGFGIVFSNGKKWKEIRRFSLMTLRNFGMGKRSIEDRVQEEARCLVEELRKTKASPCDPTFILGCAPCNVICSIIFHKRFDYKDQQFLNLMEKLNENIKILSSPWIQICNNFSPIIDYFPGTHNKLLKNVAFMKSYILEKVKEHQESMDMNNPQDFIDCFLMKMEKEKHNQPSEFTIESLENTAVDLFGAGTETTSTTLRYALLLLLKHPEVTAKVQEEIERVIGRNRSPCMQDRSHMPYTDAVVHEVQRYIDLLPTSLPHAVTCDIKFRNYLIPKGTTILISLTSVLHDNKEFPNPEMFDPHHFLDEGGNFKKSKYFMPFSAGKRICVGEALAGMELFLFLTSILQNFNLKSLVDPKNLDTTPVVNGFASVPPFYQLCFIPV
CYP2C9 inh – human CYP2C9 inhibition; P11712; CYP2C9 Supersomes, luciferin-H conversion, luminescence; inhibition, % at 5 µM; 96,000 tested, 20% active;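 active = blocking of liver enzyme CYP2C9 beyond about 50% at 5 µM, limit read from the data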
Mac1 fbg inh – blocks human CD11b/CD18 adhesion to fibrinogen. P05107+P11215. K562 CD11b/CD18 adhesion to fibrinogen, ATPlite luminescence; Mn2+ added to activate the integrin. inhibition, % at 10 µM. 93,000 tested, 0.54% active. AID 1497;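 active = primary inhibition of 50% or more at 10 µM, then 40% or more on retest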
CYP2C19 inhib – human CYP2C19 inhibition; inhibition, % at 5 µM; P33261; CYP2C19 Supersomes, luciferin-H EGE luminescence, 30 min; 96,000 tested, 21% active;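 active = CYP2C19 inhibition above a set limit at 5 µM in the primary screen, cut at about 50% in these data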;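 note: plate controls were negative control wells for no effect and 2.5 mM tranylcypromine positive control for full effect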
Numbers without * were called inactive; · = no result shown.

SMILES	Mac1 fbg enh	CYP2C19 act	CYP2C9 act	CYP2C9 inh	Mac1 fbg inh	CYP2C19 inhib
COc1ccc(-c2c3c(nc4sc5c(=O)[nH]c(C)nc5c24)CCC3)cc1	-4	1.1	0.4	57*	2	-5
CCCn1cnc2c(c1=O)c1nc3ccccc3nc1n2CCc1ccccc1	1	0.1	0.6	39	12	90*
CCOC(=O)c1cc2c(=O)n3cccc(C)c3nc2n(Cc2ccco2)c1=NC(=O)c1ccccc1	5	·	·	·	-15	·
N#CC1=C(N)Oc2n[nH]c(-c3ccncc3)c2C1c1ccsc1 (stereo not drawn)	6	0.5	0.1	89*	-10	46
CSc1nc(N2CCCC2)c2c(c1C#N)CC(C)(C)OC2	-1	0.8	0.7	29	-2	19
O=c1c2ccccc2c(C=NCCc2ccccc2)c(O)n1Cc1ccccc1	1	0.5	0.2	77*	13	48
Cn1c(CNc2ccc(Cl)cc2)nnc1SCc1ccccc1	0	0.7	0.4	57*	-9	34
CCS(=O)(=O)c1nc(S(=O)(=O)c2ccc(Cl)cc2)c(NCc2ccco2)s1	14	·	·	·	4	·
O=C(Cn1nnc2c(sc3nc4c(c(-c5ccccc5)c32)CCC4)c1=O)c1ccccc1	7	1.1	0.9	6	47	-13
CC(=O)/C(C(=N)N1CCN(c2cccc(Cl)c2)CC1)=C(\C)O	3	1	1.9	-92	28	-1
O=C(Cc1cccs1)NCc1ccncc1	-1	1	0.9	13	1	4
CCOC(=O)C1CCCCN1C(=O)CCc1c(C)nc2cc(-c3ccccc3)nn2c1C (stereo not drawn)	-3	0.3	0.4	60*	-4	68*
CCOC(=O)CSC1=C(C#N)C(c2ccc3c(c2)OCO3)CC(=O)N1 (stereo not drawn)	5	0.7	0.9	6	-5	32
O=C1C2C3CCC(C3NCc3ccccc3)C2C(=O)N1Cc1ccccc1 (stereo not drawn)	8	0.7	0.8	24	4	33
S=c1nn[nH]n1C12CC3CC(CC(C3)C1)C2	-2	1.2	0.9	8	-15	-21
O=C(Cn1nc(Cl)nc1Cl)Nc1ccccc1	-1	0.6	0.9	11	-1	40
COc1cccc(/C(O)=C2/C(=O)C(=O)N(c3cc(C)on3)C2c2cccs2)c1 (stereo not drawn)	·	1	0.9	14	·	-2
Cc1ccccc1Cn1ccc(NC(=O)c2nc3ncccn3n2)n1	-3	0.9	0.5	46	-7	7
Cc1ccc2c(c1)c(-c1ccccc1)nc1nncn12	2	0.8	1	3	-9	16
O=C(COc1ccccc1)NC(NC(=S)Nc1ccccc1O)C(Cl)(Cl)Cl (stereo not drawn)	·	0.1	0.2	83*	·	93*
CCOc1cc(S(=O)(=O)N2CCOCC2)ccc1F	-1	0.4	1.4	-41	-12	57*
O=S(=O)(NCc1cc(-c2ccccc2Cl)no1)c1ccccc1	·	0.1	2.4*	-140	·	92*
N#Cc1c(-c2ccc(Cl)cc2Cl)nc2n(c1=O)CCS2	-4	0.1	0.4	62*	-3	93*
Cc1ccc(NC(=S)N(Cc2cccs2)Cc2cc3cccc(C)c3[nH]c2=O)cc1	24	·	·	·	4	·
O=C(CSc1nc2nc(-c3cccs3)cc(C(F)(F)F)c2c(=O)[nH]1)NCc1ccco1	-6	0.9	0.3	72*	4	6
SMILES	Mac1 fbg enh	CYP2C19 act	CYP2C9 act	CYP2C9 inh	Mac1 fbg inh	CYP2C19 inhib
COc1ccc(N/C(N)=N/c2nc(CSc3ccc(Cl)cc3)cc(=O)[nH]2)cc1	2	0.3	0.5	49	8	66*
COc1ccc(N2CCN(C(=O)CCNS(=O)(=O)c3ccc(Br)s3)CC2)cc1	8	0.2	0.1	91*	-6	80*
CCc1cc(OCCN2C(=O)NC(C)(C)C2=O)ccc1Cl	-5	0.3	0.6	42	2	74*
CCOCc1cc(C)[nH]c(=O)c1C#N	·	1	1	4	·	5
NC(=O)CSc1nc2sc3c(c2c2ncnn12)CCCC3	-3	0.8	0.8	18	-1	16
Cc1ccc(C)c(N2CCN(Cc3nnnn3C3CCCCC3)CC2)c1	0	0.4	0.6	42	15	56*
COC(=O)N/N=C(\C)c1ccccc1Br	·	0.7	1.1	-5	·	29
O=C(Nc1sc2c(c1C(=O)O)CCC2)c1ccccc1	-2	0.9	0.8	22	5	13
O=C(c1cn(CC(=O)N2CCCCC2)c2ccccc12)C1CC1	-2	0.5	1.2	-16	-12	52*
CCOC(=O)Cc1csc(SCC(=O)Nc2cccc(Cl)c2)n1	-3	0.7	0.3	66*	44	32
O=C(Oc1ccc2c3c(c(=O)oc2c1)CCCC3)c1ccco1	-1	0.8	2.1*	-114	-11	24
CCCc1cc(C(=O)Cc2ccc(C(=O)OCC)o2)c(O)cc1O	-1	0.1	0.1	91*	45	93*
COC(=O)C1=C(C)N=C2SC(C#N)=C(N)N2C1c1ccc(OCc2ccccc2)cc1 (stereo not drawn)	3	0.7	0.3	69*	14	32
COCCCn1c(Cc2ccccc2)nnc1SCC(=O)N1CCCCC1	1	0.9	0.6	38	12	14
Cc1sc2ncnc(NCC(c3ccco3)N3CCCC3)c2c1C (stereo not drawn)	-2	0.7	0.5	48	-4	28
O=C(c1cccnc1)N1CCc2ccccc2C1	·	0.8	1.1	-8	·	25
O=C(c1ccncc1)N1CCN(c2ccc(F)cc2)CC1	-4	0.1	0.7	31	-3	91*
CC1CCCC(C)N1C(=O)CSc1nnnn1Cc1ccccc1 (stereo not drawn)	-1	0.8	0.9	5	-6	20
COc1ccc(-c2oc3ncn(CCN4CCOCC4)c(=N)c3c2-c2ccc(OC)cc2)cc1	1	0.4	0.9	13	0	63*
O=C(c1cc([N+](=O)[O-])cc([N+](=O)[O-])c1)N1CCOCC1	2	·	·	·	1	·
